A selection: hits, their analogues and other compounds. The true share with any hit is near 4.5%.
PfHsp40 yeast: restores yeast growth despite PfHsp40 toxicity. S. cerevisiae expressing PfHsp40, growth rescue, ATP luminescence. growth rescue, % at 12.5 µM. actives 0.68% (n = 340,000); in the data active = growth rescue above about 28%, passing the limit was not always enough;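 note: yeast W303a lacking pdr1 and pdr3 grown in galactose medium; growth measured after three days at 30 °C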
PrP UTR inh: inhibition of PrP 5' UTR reporter expression | inhibition, % (test concentration not listed) | cell-based PrP 5' UTR mRNA reporter, plate reader | actives 0.35% (n = 340,000); in the data active = inhibition above about 52%; note: 0 = median of the neutral control wells
PrPC TRFRET: cell surface PrPC inhibition, primary TR-FRET screen; P04156; TR-FRET read-out; inhibition, % at 13.8 µM; actives 0.43% (n = 370,000); in the data active = inhibition above about 24%; note: 0% = median of the test wells and 100% = reference compound wells
BJeLR lethal: kills HRASV12-expressing BJeLR cells. inhibition, % (concentration not given with the values). actives 0.17% (n = 300,000). BJeLR (HRASV12) viability, CellTiter-Glo ATP luminescence, 48 h; in the data active = inhibition above about 50%
GDH-TPI inh: GDH-TPI coupled enzyme inhibition counter-screen; inhibition, % at 4.8 µM; actives 1.2% (n = 360,000); GDH-TPI coupled enzyme counterscreen, NADH absorbance; in the data active = inhibition above about 30%;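 note: 0% = DMSO wells and 100% = wells lacking the enzyme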
Mtb FBA inh: Mtb fructose-bisphosphate aldolase inhibition; actives 2.3% (n = 360,000); P9WQA3; purified M. tuberculosis FBA, fluorescence read-out; inhibition, % at 1 µM; in the data active = inhibition above about 27%;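 note: 0% = vehicle and 100% = reference inhibitor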
PrPC confirm: cell surface PrPC inhibition, TR-FRET confirmation; shares compounds with PrPC TRFRET; cell surface PrPC level; actives 65% (n = 1,500); inhibition, % at 13.8 µM; in the data active = inhibition above about 25%
LD9 tox: LD9 cell cytotoxicity, PrPc inhibitor counter-screen. inhibition, % at 13.8 µM. AID 743201. LD9 cells cytotoxicity, luminescence viability. actives 29% (n = 1,500). shares compounds with PrPC TRFRET; in the data active = inhibition above about 9.5%
The depositor's hits bear a star.

Screening CCOc1ccc(NC(=O)COC(=O)CCC(=O)c2cccs2)cc1 returned PfHsp40 yeast 0, PrP UTR inh 2, PrPC TRFRET -13, GDH-TPI inh 13 and Mtb FBA inh 3.
For O=C(Nc1nnc(-c2ccco2)o1)c1ccc(Cl)s1 the results were PfHsp40 yeast 2, PrP UTR inh 10, PrPC TRFRET 2, BJeLR lethal 13, GDH-TPI inh 15 and Mtb FBA inh 6.
`Cc1ccc(-c2c(NC(=O)c3ccccc3)nc3ncccn23)cc1` gave PrPC TRFRET 6.
For CCCCNC(=O)CSc1nc(CCC)nc2ccccc12 the results were PfHsp40 yeast 0, PrP UTR inh -14, PrPC TRFRET 46*, BJeLR lethal 8, GDH-TPI inh 3, Mtb FBA inh 0, PrPC confirm 59* and LD9 tox -6.
For O=C(Nc1ccc(OC(F)F)c(Cl)c1)Nc1ccc2c(c1)OCO2 the results were PfHsp40 yeast -1, PrP UTR inh -51, PrPC TRFRET 29*, BJeLR lethal -12, GDH-TPI inh 9, Mtb FBA inh 2, PrPC confirm 22 and LD9 tox 3.
For COc1ccc2[nH]c(C(=O)N/N=C/c3ccc(O)cc3O)cc2c1 the results were PfHsp40 yeast -1, PrP UTR inh 35, PrPC TRFRET 32*, BJeLR lethal 38, GDH-TPI inh 31*, Mtb FBA inh 18, PrPC confirm 40* and LD9 tox 19*.
For N#C/C(=C(/O)COC(=O)CSc1ccc(Cl)cc1)c1nc2ccccc2[nH]1 the results were PfHsp40 yeast -2, PrP UTR inh -13, PrPC TRFRET 27*, BJeLR lethal 3, GDH-TPI inh 14, Mtb FBA inh 7, PrPC confirm 36* and LD9 tox 63*.
For Cc1cccc(NC(=O)C2CCCN(c3nnc(-n4cccc4)s3)C2)c1C (stereo not given) the results were PrPC TRFRET -3.
Screening FC(F)(F)c1ccc2nc(CNc3nc(N4CCOCC4)nc4c3ncn4-c3ccsc3)[nH]c2c1 returned PrPC TRFRET 41*, PrPC confirm 37* and LD9 tox 17*.
CCn1c2ccccc2c2cc(NC(=O)c3cc4c(C)nn(-c5ccccc5)c4s3)ccc21 was read as PrPC TRFRET 4.
Screening O=C1Nc2ccc(S(=O)(=O)N3CCCCCC3)c3cccc1c23 returned PfHsp40 yeast -1, PrP UTR inh 7, PrPC TRFRET -10, BJeLR lethal 1, GDH-TPI inh 11 and Mtb FBA inh 5.
Screening Cc1ccsc1/C=N/Nc1nc(Cl)c(Cl)cc1Cl returned PfHsp40 yeast 1, PrPC TRFRET 4, BJeLR lethal -2, GDH-TPI inh 15 and Mtb FBA inh 1.
`Brc1cc(Br)c2nc3c(cc2c1)CCC3` gave PfHsp40 yeast 0, PrP UTR inh -12, PrPC TRFRET 26*, BJeLR lethal -17, GDH-TPI inh -1, Mtb FBA inh 0, PrPC confirm 71* and LD9 tox 1.
For Cc1ccc(Cn2ccc(=O)c(Cc3c(Cl)cccc3Cl)c2C)cc1 the results were PfHsp40 yeast 1, PrP UTR inh 1, PrPC TRFRET 5, BJeLR lethal 1, GDH-TPI inh 8 and Mtb FBA inh 1.
CSc1cccc(NS(=O)(=O)c2ccc3c(c2)CCN3C(C)=O)c1 was read as PfHsp40 yeast 1, PrP UTR inh -14, PrPC TRFRET 25*, BJeLR lethal 18, GDH-TPI inh -3, Mtb FBA inh 2, PrPC confirm 21 and LD9 tox 15*.
Screening C[C@H]1[C@@H](OC(=O)NCc2cccnc2)CC[C@@]23CCCN2C(=O)CCC[C@@H]13 returned PrPC TRFRET -5.
For O=C(NCc1ccccc1Cl)C1CCC(CNS(=O)(=O)c2cccc3cccnc23)CC1 (stereo not given) the results were PrPC TRFRET 39*, PrPC confirm 50* and LD9 tox 1.
`Cc1cccc(C(O)c2ncc(-c3ccc(C(F)(F)F)cc3)[nH]2)c1C` (stereo not given) gave PrPC TRFRET 26*, GDH-TPI inh 14, Mtb FBA inh 1, PrPC confirm 18 and LD9 tox 0.
For CCOC(=O)C1Cn2c(nc3c(c2=O)C2(CCCC2)Cc2ccccc2-3)S1 (stereo not given) the results were PfHsp40 yeast 6, PrP UTR inh -1, PrPC TRFRET 7, GDH-TPI inh 20 and Mtb FBA inh 0.
COc1cccc2c(NCc3ccccc3)nc(-n3c(N)nc4ccccc43)nc12 was read as PrPC TRFRET 70*, PrPC confirm 49* and LD9 tox 98*.
`O=C(CSc1ncnc2ccccc12)NCc1ccco1` gave PfHsp40 yeast -1, PrP UTR inh -1, PrPC TRFRET 76*, BJeLR lethal 3, GDH-TPI inh 4, Mtb FBA inh 0, PrPC confirm 77* and LD9 tox -1.
`COC(=O)[C@]12C[C@H](CC(=O)NCc3ccccc3)C(=O)N(Cc3ccco3)C1=C[C@H](C1CCCC1)O[C@@H]2C` gave PrPC TRFRET 4.
For CCOC(=O)CSc1nc(CC)nc2ccccc12 the results were PfHsp40 yeast 0, PrP UTR inh -54, PrPC TRFRET 106*, BJeLR lethal -1, GDH-TPI inh 5, Mtb FBA inh -2, PrPC confirm 121* and LD9 tox -8.
`CCS(=O)(=O)Nc1ccc2c(c1)C(=O)N(C)[C@@H]1CC[C@H](CC(=O)OC)O[C@H]1CO2` gave PrPC TRFRET 7.
Screening Cc1c(O)nc2ccccn2c1=O returned PfHsp40 yeast 0, PrP UTR inh -23, PrPC TRFRET -2, BJeLR lethal -1, GDH-TPI inh 10 and Mtb FBA inh 2.

Compound activity as filed in PubChem BioAssay.
